According to PubChem BioAssay AID488789 (Broad Institute, 2010):
Entries with a potency or affinity are not part of this list. Inconclusive results are not listed. Activity calls are given as the source filed them.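 The calls were made as follows: active = samples whose fitted half-maximal inhibition concentration is no more than ten times the top valid dose tested; inconclusive = flat response between -70 and -30, or invalid curve fit; inactive = flat within 30 of zero, potency above limit, or signal rising.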

Each compound was assayed against Trypsin (Sus scrofa) (UniProt P00761) (assay: porcine trypsin inhibitors, dose response, selectivity assay for Rce1 protease inhibitor project, biochemical, quenched peptide fluorescence, cherry-pick (AID 488789;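 also: more negative means stronger trypsin inhibition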)). Conditions: quenched peptide cleavage fluorescence; series mostly up to 10 µM.
Sequence of Trypsin (Sus scrofa) (P00761 whole entry, looked up): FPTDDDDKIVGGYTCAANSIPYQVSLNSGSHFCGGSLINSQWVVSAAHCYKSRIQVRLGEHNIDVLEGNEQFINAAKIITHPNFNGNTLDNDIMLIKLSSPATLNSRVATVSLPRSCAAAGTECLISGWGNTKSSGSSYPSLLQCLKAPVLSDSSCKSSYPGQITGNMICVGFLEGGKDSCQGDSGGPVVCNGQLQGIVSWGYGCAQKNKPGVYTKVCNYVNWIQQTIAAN

outcome, inactive:
COc1cccc(NC(=O)Nc2cccn(Cc3ccc(C)cc3)c2=O)c1
CCN(CC)CCNC(=O)CSc1c2c(nc3cc(Cl)ccc13)CCCC2
CC(C)CNC(=O)COc1cccc(C(=O)NCc2ccccc2)c1
Cc1ccc(S(=O)(=O)CC(=O)N2CCN(c3ccccc3F)CC2)cc1
Cn1c(=O)c(C(=O)NCCO)c(O)c2ccccc21
COc1cc(-c2nc3ccccn3c2/N=C/c2cccc(OC)c2O)ccc1O
Cc1cc(Cl)c2oc(C(=O)N3CCN(C(=O)c4ccco4)CC3)c(C)c2c1
COc1ccc(Cc2nc3ccc(C(=O)N4CCCC4)cc3o2)cc1
O=C(NCCc1c[nH]c2ccccc12)OCCSS(=O)(=O)O
CCOc1ccc(NC(=O)CCSc2ccc(C)cc2)cc1
Nc1nonc1-n1nnc(C(=O)N/N=C/c2ccoc2)c1CSc1ccccc1
FC(F)(F)c1cc(Oc2ccccc2)ncc1-c1nnc(-c2ccccc2Cl)o1
COc1ccc(C2c3c(ncn(CCN4CCOCC4)c3=N)Oc3ccc4ccccc4c32)cc1 (stereo not drawn)
O=C(Nc1ncccn1)c1ccc([N+](=O)[O-])cc1
CCCCCCCCNC(C)C(O)c1ccc(SC(C)C)cc1 (stereo not drawn)
CCCOc1ccc(-c2c(C(=O)N/N=C/c3cccs3)nnn2-c2nonc2N)cc1
CC(Cc1cccs1)NC(=O)Nc1ccc([N+](=O)[O-])cc1 (stereo not drawn)
Cc1ccc(C(=O)N/C(=C/c2ccco2)C(=O)Nc2cccc(C(=O)O)c2)cc1
O=C(c1cn(-c2ccccc2)nc1-c1cccs1)N1CCN(c2ccccc2)CC1
CCOC(=O)c1cc2c(=O)[nH]ccc2nc1C
O=C1CCN(Cc2ccccc2)CCN1[C@H](CSc1ccccc1)Cc1ccccc1
COC(C[C@@H]1O[C@@H]1C(=O)[C@@H](C)OCc1ccccc1)OC
Cn1c(CCNS(=O)(=O)c2ccccc2)nnc1SCc1cccnc1
NC(=O)[C@H]1CC2(CC(c3cccc(NC(=O)COc4ccc(Cl)cc4)c3)=NO2)CN1C(=O)C(c1ccccc1)c1ccccc1 (stereo partly drawn)
Cc1ccc(-c2nc(CN3CCCCC3)cc(CN3CCCCC3)c2O)cc1
c1ccc(Nc2cccc(Nc3ccccc3)n2)cc1
CCCCn1c(=O)[nH]c(=O)c2c1nc(-c1ccc(OC)c(Br)c1)n2CC(C)C
O=C(Nc1ccc2c(c1)CCC2)c1ccccc1Br
Cc1ccc(C(=O)c2c3ccc(C(F)(F)F)cc3[n+]([O-])n2CCCC(N)=O)cc1
COc1ccc(CCN(C)C(=O)c2ccc(S(=O)(=O)Nc3ccccc3C)cc2)cc1OC
CNC(=S)N/N=C/c1cn(Cc2c(F)cccc2Cl)c2ccccc12
Nc1nnnn1/N=C/c1cccc(OCc2ccccc2Cl)c1
CC(=O)OC1CCC2(C)C(COc3ccc4ccc(=O)oc4c3)C(C)(O)CCC2C1(C)C (stereo not drawn)
O=C(CCCn1c(=O)[nH]c2ccc(Br)cc2c1=O)NCc1ccc(Cl)cc1
COc1ccc(OC)c(NC(=O)c2cc3oc4ccccc4c3cc2O)c1
CCCCCc1ccc(OCCOCCn2c[n+](C)c3ccccc32)c(CCCCC)c1
COc1ccccc1CC(=O)Nc1ccc2c(C)cc(=O)oc2c1
O=C1CCCC(O)=C1N=Nc1ccc2ncsc2c1
